Source: PubChem BioAssay AID1159580 (chemical genetic matrix, 2015)
“And” between values parts separate entries of the source, which are not always exact repeats. Identical values can stand only once. In all, about 5,500 compounds went through this assay and about 2,000 (36%) were called active. About 18% were inconclusive and are not listed. No stated cut-off is given here; in the data, active means normalized growth mostly below about 0.91 (no sharp cut-off); inconclusive means no clear call, values can overlap the other calls; inactive means mostly above about 0.92. Some of the results follow.

Experiment: chemical genetic growth profiling, strain panel (AID 1159580);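 further: tested at 20 µM; growth read once vehicle control cultures reached saturation at 30 °C; 1 = growth at the plate median or of vehicle wells; lower values mean less growth of the strain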
Settings: S. cerevisiae deletion strains, growth OD

Measured: normalized growth

COc1ccc(C2Sc3ccccc3N(CCN(C)C)C(=O)C2OC(C)=O)cc1 (stereo not given)
inactive: locus YAL013W, strain DEP1, active compounds read low 1 | locus YAL021C, strain ccr4, active compounds read low 0.985 | locus YAL026C, strain drs2, active compounds read low 0.969 | locus YAL030W, strain snc1, active compounds read low 0.986 | locus YBL061C, strain skt5, active compounds read low 0.987 | locus YBR009C, strain hhf1, active compounds read low 1.01 | locus YBR021W, strain FUR4, active compounds read low 1.04 | locus YBR023C, strain chs3, active compounds read low 0.988 | locus YBR171W, strain sec66, active compounds read low 0.966 | locus YBR229C, strain ROT2, active compounds read low 1.01 | locus YBR231C, strain swc5, active compounds read low 0.919 | locus YBR279W, strain paf1, active compounds read low 0.977 | locus YCL011C, strain gbp2, active compounds read low 0.971 | locus YCL016C, strain dcc1, active compounds read low 0.999 | locus YCL029C, strain bik1, active compounds read low 1.03 | locus YCL069W, strain vba3, active compounds read low 0.975 | locus YCR088W, strain abp1, active compounds read low 0.979 | locus YDL005C, strain med2, active compounds read low 0.953 | locus YDL035C, strain GPR1, active compounds read low 1.02 | locus YDL040C, strain nat1, active compounds read low 0.975 | locus YDL074C, strain BRE1, active compounds read low 1.04 | locus YDL101C, strain DUN1, active compounds read low 1.01 | locus YDL134C, strain PPH21, active compounds read low 1.01 | locus YDL185W, strain tfp1, active compounds read low 1.04 | locus YDL192W, strain arf1, active compounds read low 1.04 | locus YDR001C, strain nth1, active compounds read low 0.949 | locus YDR069C, strain doa4, active compounds read low 0.963 | locus YDR101C, strain arx1, active compounds read low 1.03 | locus YDR137W, strain rgp1, active compounds read low 1.01 | locus YDR150W, strain NUM1, active compounds read low 1.01 | locus YDR159W, strain sac3, active compounds read low 0.981 | locus YDR162C, strain NBP2, active compounds read low 1.01 | locus YDR195W, strain ref2 0.923 | locus YDR297W, strain sur2, active compounds read low 0.989 | locus YDR318W, strain mcm21, active compounds read low 1.03 | locus YDR334W, strain swr1, active compounds read low 0.917 | locus YDR335W, strain msn5, active compounds read low 0.943 | locus YDR388W, active compounds read low 1.03 | locus YDR392W, strain spt3, active compounds read low 1.02 | locus YDR502C, strain sam2, active compounds read low 1.03 | locus YEL003W, strain gim4, active compounds read low 0.978 | locus YEL037C, strain rad23, active compounds read low 0.97 | locus YEL061C, strain CIN8 (second series), active compounds read low 0.943 | locus YEL061C, strain CIN8, active compounds read low 1.01 | locus YER015W, strain faa2, active compounds read low 0.962 | locus YER016W, strain bim1, active compounds read low 0.993 | locus YER110C, active compounds read low 1.05 | locus YER111C, strain swi4, active compounds read low 0.953 | locus YER155C, strain BEM2 (second series), active compounds read low 0.986 | locus YER155C, strain BEM2, active compounds read low 1.01 | locus YER167W, strain BCK2, active compounds read low 1.03 | locus YFR010W, strain ubp6, active compounds read low 0.938 | locus YGL078C, strain dbp3, active compounds read low 1.03 | locus YGL086W, strain mad1, active compounds read low 1.02 | locus YGL167C, strain pmr1, active compounds read low 1.01 | locus YGL173C, strain kem1, active compounds read low 1.01 | locus YGL227W, strain vid30, active compounds read low 0.984 | locus YGL240W, strain doc1, active compounds read low 0.983 | locus YGL248W, strain PDE1, active compounds read low 1.01 | locus YGL253W, strain hxk2, active compounds read low 0.959 | locus YGR078C, strain PAC10, active compounds read low 1.01 | locus YGR135W, strain pre9, active compounds read low 1.02 | locus YGR229C, strain SMI1, active compounds read low 1.05 | locus YGR252W, strain gcn5, active compounds read low 1.06 | locus YHR013C, strain ard1, active compounds read low 0.979 | locus YHR027C, strain rpn1, active compounds read low 0.977 | locus YHR030C, strain SLT2, active compounds read low 1.01 and 1.04 | locus YHR079C, strain IRE1 (second series), active compounds read low 1.03 | locus YHR079C, strain IRE1, active compounds read low 1.01 | locus YHR094C, strain hxt1, active compounds read low 1.03 | locus YHR129C, strain ARP1, active compounds read low 1.01 | locus YHR142W, strain chs7, active compounds read low 0.972 | locus YHR200W, strain rpn10, active compounds read low 1.04 | locus YIL066C, strain RNR3, active compounds read low 1.01 | locus YIL073C, strain SPO22, active compounds read low 1.12 | locus YIL125W, strain kgd1, active compounds read low 1.03 | locus YIR030C, strain dcg1, active compounds read low 1.04 | locus YJL092W, strain hpr5, active compounds read low 0.99 | locus YJL095W, strain BCK1 (second series), active compounds read low 0.973 | locus YJL095W, strain BCK1, active compounds read low 1.03 and 1.01 | locus YJL115W, strain asf1, active compounds read low 0.949 | locus YJL129C, strain trk1, active compounds read low 0.925 | locus YJL134W, strain LCB3, active compounds read low 1 | locus YJL154C, strain vps35, active compounds read low 0.982 | locus YJL164C, strain tpk1, active compounds read low 0.996 | locus YJL166W, strain qcr8, active compounds read low 0.986 | locus YJL168C, strain set2, active compounds read low 1.04 | locus YJL187C, strain SWE1 (second series), active compounds read low 1.01 | locus YJR066W, strain TOR1, active compounds read low 0.942 | locus YJR075W, strain HOC1, active compounds read low 1.02
